# Measurements taken from PubChem BioAssay (NCATS).
# Where “and” joins values, the source holds several entries; their conditions need not be identical. Equal values may be shown once. Records with an inconclusive call do not appear. Values without a mark were called inactive. Calls of active or inactive are those of the source. Calls come from the whole dose curve; as a rule, active = well fitted curve in the direction sought with a large enough effect; inconclusive = small, poorly fitted or top-dose-only effect, or another doubt; inactive = no such curve, though single readings can be large; an effect the other way counts as inactive or inconclusive.
# Experiment: Viability qHTS for spleen associated tyrosine kinase inhibitor (SYKi) drug resistant MV4-11 cells (AID 1963824); note: nearly all actives have a fitted effect of over 35% in size
# Details: SYKi-resistant MV4-11 viability, CellTiter-Glo, 72 h; series mostly up to 45 µM; viability, % of control: at the top concentration
# How it was run: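 SYK-inhibitor-resistant MV4-11 AML cells were seeded at 500 per well onto compound and cultured 72 hours (37 °C, 5% CO2). CellTiter-Glo was then added, and after 10 min at room temperature, luminescence gave viability.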
# Potency is the fitted concentration of half-maximal effect.
row,SMILES,Potency
1,Cc1cccc(Nc2nc(N[C@@H]3CCCC[C@H]3N)ncc2C(N)=O)c1,2.63 µM (active)
2,OC(c1cc(C(F)(F)F)nc2c(C(F)(F)F)cccc12)C1CCCCN1 (centres undefined),9.34 µM (active)
3,COc1cc2c(Nc3ccc(NC(=O)c4ccccc4)cc3)ncnc2cc1OCCCN1CCOCC1,2.06 µM (active) and 2.09 µM (active)
4,Cc1cccc2c1CC[C@H](CN1CCC(c3c(Cl)cccc3Cl)CC1)C[C@@H]2O,2.59 µM (active)
5,O[C@@H](CNC[C@H](O)[C@H]1CCc2cc(F)ccc2O1)[C@@H]1CCc2cc(F)ccc2O1,21.1 µM (active)
6,CNC(=O)c1cc(Oc2ccc(NC(=O)Nc3ccc(Cl)c(C(F)(F)F)c3)cc2)ccn1,23.5 nM (active) and 59.6 nM (active) and 13 nM (active)
7,CC(C)c1cc(C(=O)N2Cc3ccc(CN4CCN(C)CC4)cc3C2)c(O)cc1O,41.1 nM (active) and 52.5 nM (active)
8,COc1cc2ncnc(Nc3cccc(Cl)c3)c2cc1OC,4.17 µM (active) and 6.51 µM (active)
9,CNCCCC12CCC(c3ccccc31)c1ccccc12,18.4 µM (active)
10,COc1ccc(-c2cc3c(C)nc(N)nc3n(C3CCC(OCCO)CC3)c2=O)cn1 (centres undefined),206 nM (active) and 417 nM (active)

# Experiment: Quantitative highthroughput screen to assess conditional lethalithy of NOMO1 cells grown in RPMI1640 with dialyzed fetal bovine serum (RPMI+ds) (AID 1963877); note: nearly all actives have a fitted effect of over 30% in size
# Details: NOMO1 in RPMI+dialyzed FBS viability, ATP luminescence, 48 h; series mostly up to 45.8 µM; viability: at the top concentration
# How it was run: (§1)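 Each medium arm—HPLM with 10% dialyzed FBS, or RPMI1640 with 5 mM glucose and 10% untreated or dialyzed FBS—was screened against an 11-point, 3-fold compound titration for 48 h at 37 °C, with CellTiter-Glo luminescence as endpoint.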
row,SMILES,Potency
1,CC(Oc1ccc(O)cc1)(P(=O)(O)O)P(=O)(O)O,26.4 µM (active)
2,CNC(=O)c1cc(Oc2ccc(NC(=O)Nc3ccc(Cl)c(C(F)(F)F)c3)cc2)ccn1,18.7 µM (active)
3,CC(C)c1cc(C(=O)N2Cc3ccc(CN4CCN(C)CC4)cc3C2)c(O)cc1O,0.662 µM (active)

# Experiment: Quantitative highthroughput screen to assess conditional lethalithy of NOMO1 cells grown in Human Plasma-Like Medium with dialyzed fetal bovine serum (HPLM+ds) (AID 1963878); note: nearly all actives have a fitted effect of over 35% in size;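 for Viability: 100% = DMSO wells and 0% = empty wells on each plate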
# Details: NOMO1 AML cells in HPLM+ds, CellTiter-Glo viability, 48 h; series mostly up to 45.8 µM; viability: at the top concentration
# How it was run: as §1
SMILES,Potency,viability
FC(F)c1nc2ccccc2n1-c1nc(N2CCOCC2)nc(N2CCOCC2)n1,0.0148 µM (active),–
OCCNC1CCCc2c1[nH]c1ccc(-c3ccccc3)cc21 (centres undefined),23.5 µM (active),–
Cc1ccc(C(=O)Nc2ccc(CN3CCN(C)CC3)c(C(F)(F)F)c2)cc1C#Cc1cnc2cccnn12,0.935 µM (active),–
CNC(=O)c1c(-c2ccc(F)cc2)oc2cc(N(CCO)S(C)(=O)=O)c(C3CC3)cc12,8.33 µM (active),–
NC1(c2ccc(-c3nc4ccn5c(=O)[nH]nc5c4cc3-c3ccccc3)cc2)CCC1,20.9 µM (active),–
CN(C)CCOC(c1ccccc1)c1ccccc1,–,75.9%
COc1cc2nc(N3CCN(C(=O)c4ccco4)CC3)nc(N)c2cc1OC,13.2 µM (active),–
c1nc2nc(Nc3ccc(N4CCOCC4)cc3)nc(NC3CCCCC3)c2[nH]1,14.8 µM (active),–
CN1CCN(c2cc(C(=O)Nc3ccc4c(c3)-c3c(c(C(N)=O)nn3-c3ccc(F)cc3)CC4)c(Cl)cn2)CC1,26.4 µM (active),–
Cn1c(=O)c2c(ncn2CC(O)CO)n(C)c1=O (centres undefined),–,91.8%
Cc1nc(N)sc1-c1ccnc(Nc2ccc(N3CCOCC3)cc2)n1,4.18 µM (active),–
N#CCNC(=O)c1ccc(-c2ccnc(Nc3ccc(N4CCOCC4)cc3)n2)cc1,23.5 µM (active),–
CC1CCC(C(=O)N(c2cc(C#CC(C)(C)C)sc2C(=O)O)C2CCC(O)CC2)CC1 (centres undefined),5.26 µM (active),–
Cc1cn[nH]c1,16.6 µM (active),–
C[C@]12C=CC(=O)C=C1CC[C@@H]1[C@@H]2C(=O)C[C@@]2(C)[C@H]1CC[C@]2(O)C(=O)CO,–,87.5% [at 23.2 µM]
CNC(=O)c1c(F)cccc1Nc1nc(Nc2cc3c(cc2OC)CCN3C(=O)CN(C)C)nc2[nH]ccc12,16.6 µM (active),–

SMILES,Potency,viability
c1cnc2cc3c(cc2n1)C1CNCC3C1,–,73.2%
CCCCCCCCCC(=O)N[C@@H](Cc1c[nH]c2ccccc12)C(=O)N[C@H](CC(N)=O)C(=O)N[C@@H](CC(=O)O)C(=O)N[C@@H]1C(=O)NCC(=O)N[C@@H](CCCN)C(=O)N[C@@H](CC(=O)O)C(=O)N[C@H](C)C(=O)N[C@@H](CC(=O)O)C(=O)NCC(=O)N[C@H](CO)C(=O)N[C@@H]([C@@H](C)CC(=O)O)C(=O)N[C@@H](CC(=O)c2ccccc2N)C(=O)O[C@@H]1C,–,92%
S=C(NCc1ccc2c(c1)OCO2)N1CCN(c2ncnc3c2oc2ccccc23)CC1,38.2 µM (active),–
c1ccc(CNc2nc(NCc3ccccc3)c3ccccc3n2)cc1,26.4 µM (active),–
Nc1nc(N)c2nc(-c3cccc(O)c3)c(-c3cccc(O)c3)nc2n1,10.5 µM (active),–
Cn1cnc2c1c(=O)[nH]c(=O)n2C,20.9 µM (active),–
O=C(CN1C(=O)C2(CCCC2)NC[C@H]1c1cc(F)cc(F)c1)Nc1ccc2c(c1)C[C@@]1(C2)C(=O)Nc2ncccc21,20.9 µM (active),–
Cc1cccc(Nc2nc(N[C@@H]3CCCC[C@H]3N)ncc2C(N)=O)c1,0.935 µM (active),–
OC(c1cc(C(F)(F)F)nc2c(C(F)(F)F)cccc12)C1CCCCN1 (centres undefined),23.5 µM (active),–
COc1cc2c(Nc3ccc(NC(=O)c4ccccc4)cc3)ncnc2cc1OCCCN1CCOCC1,–,88.6%
Cc1cccc2c1CC[C@H](CN1CCC(c3c(Cl)cccc3Cl)CC1)C[C@@H]2O,8.33 µM (active),–
O[C@@H](CNC[C@H](O)[C@H]1CCc2cc(F)ccc2O1)[C@@H]1CCc2cc(F)ccc2O1,20.9 µM (active),–
COc1cc2ncnc(Nc3cccc(Cl)c3)c2cc1OC,4.69 µM (active),–
CNCCCC12CCC(c3ccccc31)c1ccccc12,18.7 µM (active),–
COc1ccc(-c2cc3c(C)nc(N)nc3n(C3CCC(OCCO)CC3)c2=O)cn1 (centres undefined),0.105 µM (active),–
